High-throughput results (PubChem BioAssay)
GRK2 aptamer HTS: compounds blocking aptamer binding on GRK2 – biochemical, human GRK2, bead flow cytometry, HTS, primary screen; FAM-aptamer displacement from GRK2; inhibition of aptamer binding, % at 10 µM; 330,000 compounds, 0.59% hits;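 active = inhibition of aptamer binding above 40%, roughly 3 SD of noise, on plates passing a quality check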;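 note: median bead fluorescence of bound FAM aptamer so fluorescent compounds give negative values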
Exocytosis inh: LAMP-1 surface exposure blockers, TALL-104 cells – cell-based, flow cytometry, MLPCN library, primary screen. TALL-104 LAMP-1 surface exposure; cells stimulated with thapsigargin and PMA. inhibition, % at 10 µM. 360,000 compounds, 0.66% hits;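 active = inhibition above about 55%, limit read from the data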
B2AR ag: beta2AR agonists driving receptor internalization, primary screen, cell-based, FAP fluorogen, flow cytometry; Beta-2 adrenergic receptor (Homo sapiens), P07550; AID 504454, 2011; Am2.2-beta2AR cells; response, % (no concentration beside the values); 340,000 compounds, 0.43% hits;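 active = response above a set limit, near 3 SD of response in nonfluorescent compounds, cut at about 42% in these data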
Target sequence (P07550 whole entry, looked up): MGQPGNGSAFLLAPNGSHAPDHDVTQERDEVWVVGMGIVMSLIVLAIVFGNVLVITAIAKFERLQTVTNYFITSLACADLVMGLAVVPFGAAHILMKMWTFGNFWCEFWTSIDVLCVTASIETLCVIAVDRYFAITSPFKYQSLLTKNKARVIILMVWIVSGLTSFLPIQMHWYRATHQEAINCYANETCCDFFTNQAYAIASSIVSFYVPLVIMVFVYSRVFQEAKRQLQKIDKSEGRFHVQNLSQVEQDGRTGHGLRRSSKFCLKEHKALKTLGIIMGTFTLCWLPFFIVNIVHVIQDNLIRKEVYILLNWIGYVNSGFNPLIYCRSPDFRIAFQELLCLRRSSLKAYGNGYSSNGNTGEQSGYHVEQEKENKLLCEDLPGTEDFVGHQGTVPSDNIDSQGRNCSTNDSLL
PP1 counter: PP1-alpha phosphatase inhibitors, primary screen, counter-screen for PP5 inhibitor project, biochemical, fluorescence, OMFP substrate, single point; inhibition, % at 6.7 µM; 320,000 compounds, 0.9% hits; purified PP1alpha; Serine/threonine-protein phosphatase PP1-alpha catalytic subunit (Homo sapiens), P62136;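 active = inhibition above the mean inhibition of all tested compounds plus 3 SD, computed separately for each screening campaign, cut at about 15% in these data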
NadD block: inhibitors of S. aureus NadD, primary screen, biochemical, colorimetric, uHTS. Nicotinate-nucleotide adenylyltransferase NadD (Staphylococcus aureus N315). purified NadD enzyme, colorimetric absorbance read-out. inhibition, % at 20 µM. 360,000 compounds, 0.78% hits. AID 602399, 2012; in the data active = inhibition above about 26%
PP1 confirm: PP1 phosphatase inhibitors, confirmation, biochemical, fluorescence, OMFP substrate, triplicate; purified PP1alpha; 1,900 compounds, 52% hits; inhibition, % at 6.7 µM; shares compounds with PP1 counter; AID 2358, 2010;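 active = mean PP1 inhibition above a set limit taken from the earlier primary screen, cut at about 15% in these data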
PP5 counter: PP5 phosphatase inhibition by PP1 hits, confirmation, counter-screen for PP1 inhibitor project, biochemical, fluorescence, triplicate. purified PP5c, OMFP fluorescence. 1,900 compounds, 4% hits. inhibition, % at 6.7 µM. shares compounds with PP1 counter;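 active = mean PP5 inhibition over triplicate wells above about 9.5% taken from the earlier PP1 screen, limit read from the data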
NadD inh conf: inhibitors of S. aureus NadD, confirmation, biochemical, colorimetric, single concentration. shares compounds with NadD block. purified S. aureus NadD, colorimetric enzyme assay. inhibition, % at 20 µM. 2,000 compounds, 13% hits. AID 624309, 2012; in the data active = inhibition mostly above about 42%, no sharp cut-off; inactive = mostly below about 42%
Hits are given with their value; n = inactive; x = not tested or not shown. Hits are enriched below; roughly 2.9% of the tested compounds scored in any of these assays.

SMILES	GRK2 aptamer HTS	Exocytosis inh	B2AR ag	PP1 counter	NadD block	PP1 confirm	PP5 counter	NadD inh conf
NC(=O)/C(=N\OC(=O)c1ccco1)c1nc(-c2ccc(Br)cc2)cs1	n	n	n	27	30	n	n	49
CC(=O)Nc1ccc(S(=O)(=O)NNC(=O)c2ccc3c(c2)OCO3)cc1	n	n	n	n	n	x	x	x
COc1ccc(-n2c(SCC(=O)Nc3sc4c(c3C#N)CCCC4)nnc2-c2ccccc2OC)cc1	n	n	n	18	41	n	n	n
CCOC1=C2CN(S(=O)(=O)c3ccc(C)cc3)[C@H](c3ccccc3)C[C@@H]2N(S(=O)(=O)c2ccc(C)cc2)[C@H](c2cccs2)C1	x	n	x	x	n	x	x	x
O=C1ON=C(c2ccccc2)/C1=C/c1ccccc1	n	n	n	n	n	x	x	x
COc1ccc(OC)c(S(=O)(=O)NC2CC(=O)N(c3ccc(C)c(C)c3)C2)c1 (configuration not stated)	n	n	n	n	n	x	x	x
Cc1c([N+](=O)[O-])cc(S(=O)(=O)Nc2ccc(-c3ccc(N4CCCC4)nn3)cc2)cc1[N+](=O)[O-]	n	n	n	19	57	21	n	n
O=c1[nH]c(CN2CCc3ccccc32)nc2scc(-c3cccs3)c12	n	n	n	19	42	n	n	n
COc1cccc2cc(/C(C)=N/Nc3nc(-c4cc(C)ccc4C)cs3)c(=O)oc12	n	n	n	20	34	19	n	n
CCOC(=O)CCc1nc2ccccc2[nH]1	n	n	n	n	n	x	x	x
Cc1c(/C=N/NC(=O)CNc2ccccc2)c2ccccn2c1C(=O)c1ccc(Cl)cc1	n	n	n	21	36	n	n	n
O=C(O)C(Cc1ccccc1)N1C(=O)/C(=C/C=C/c2ccco2)SC1=S (configuration not stated)	x	n	n	x	n	x	x	x
COc1ccccc1/C=C/C=N/n1c(-c2cc(-c3ccccc3)n[nH]2)n[nH]c1=S	n	n	n	22	36	27	n	n
COc1c(CC=C(C)C)cc(C2CC(=O)c3c(O)cc(O)cc3O2)cc1CC=C(C)C (configuration not stated)	n	n	n	n	n	x	x	x
COc1cc(OC)cc(-n2nnnc2SCC(=O)NC2CCCC2)c1	n	n	n	n	n	x	x	x
COc1cnc(-c2ccccc2)nc1Oc1cccc(C)c1	n	n	n	n	n	x	x	x
CN(C)C(=O)CCc1ccc2c3c([nH]c2c1)[C@]1(C)[C@@H](C(=O)N2CCCCC2)C[C@H](CC(=O)NC(C)(C)C)C(=O)N1CC3	n	n	n	x	n	x	x	x
O=C(CSc1nc2ccc(NC(=O)CSc3nnnn3-c3ccccc3)cc2s1)Nc1ccccc1	n	n	n	20	39	26	n	n
COc1ccc(C(=O)Nc2cccc(/C=C(\CCC(=O)O)c3nc4ccccc4s3)c2)cc1	n	n	n	23	55	n	n	n
Cc1ccc(-n2c(O)c(/C=N/Nc3ccc(S(=O)(=O)N4CCOCC4)cc3[N+](=O)[O-])c3ccccc3c2=O)c(C)c1	n	n	n	18	43	18	n	n
Cc1cc(-c2csc(NC(=O)c3ccc(=O)[nH]c3)n2)c(C)n1Cc1ccccc1	n	n	n	28	48	n	n	n
CCCOc1ccc(N)cc1N	n	n	n	16	44	n	24	n
O=C(Nc1cccc(S(=O)(=O)NC2=NCCC2)c1)c1cc(-c2ccco2)nc2ccccc12	n	n	n	26	68	n	n	78
S=c1[nH]nc(-c2cc(-c3ccccc3)n[nH]2)n1/N=C/C=C/c1ccccc1	n	n	n	23	33	17	n	n
CC1CN(S(=O)(=O)c2cccc(C(=O)N(Cc3nnc(-c4ccccc4Cl)o3)C3CC3)c2)CC(C)O1 (configuration not stated)	n	n	n	n	n	x	x	x
SMILES	GRK2 aptamer HTS	Exocytosis inh	B2AR ag	PP1 counter	NadD block	PP1 confirm	PP5 counter	NadD inh conf
O=C1CC[C@@H]2CC3(C[C@@H]4CCN1[C@H]24)Nc1ccccc1NC3=NC1CCCCC1 (some centres not stated)	x	n	n	x	n	x	x	x
CCN(CC)C1=C(Cl)C(=O)C(Cl)C12OCCO2 (configuration not stated)	n	n	n	n	n	x	x	x
Cc1ccccc1CN(c1ccc(C(=O)N/N=C/c2ccc(OCC(N)=O)cc2)cc1)S(C)(=O)=O	n	n	n	n	n	x	x	x
Cc1c(NC(=O)c2cccc(-c3cc4ccccc4oc3=O)c2)cccc1-c1nc2ncccc2o1	n	n	n	23	48	31	n	n
Cc1cccc(-n2c(O)c(C=Nc3ccccc3-c3n[nH]c(=S)[nH]c3=O)c3ccccc3c2=O)n1	n	n	n	n	n	x	x	x
Cc1ccccc1-c1cnc2c(c1)C(=O)N([C@H](C)CO)C[C@@H](C)[C@H](CN(C)C(=O)c1ccncc1)O2	x	n	x	x	n	x	x	x
O=C(CNC(=O)N1CC(=O)Nc2ccccc21)NCCc1c[nH]c2ccccc12	n	n	n	n	n	x	x	x
CC(C)[C@H](NC(=O)[C@@H]1Cc2c([nH]c3ccccc23)C2c3ccccc3C(=O)N21)C(=O)N1CCC[C@H]1C(=O)O (some centres not stated)	x	n	x	x	n	x	x	x
NS(=O)(=O)c1ccc(N/N=C/c2cn(-c3ccccc3)nc2-c2cccs2)c([N+](=O)[O-])c1	n	n	n	26	36	26	n	n
O=C1N[C@@H](Cc2ccccc2)C(=O)N2[C@H]1C[C@]1([C@]34C[C@H]5C(=O)N[C@@H](Cc6ccccc6)C(=O)N5[C@H]3N(S(=O)(=O)c3ccccc3)c3ccccc34)c3ccccc3N(S(=O)(=O)c3ccccc3)[C@H]21	n	n	n	30	38	23	n	n
CC1CC2(NC(=O)NC2=O)C(C)CN1C (configuration not stated)	n	n	n	n	n	x	x	x
Cc1ccc(C2CC(c3cccs3)=NN2C(=O)CSc2nc(=O)n3ccc(C)cc3n2)cc1 (configuration not stated)	x	n	n	22	38	16	n	51
CC(=O)Nc1c(C(=O)c2ccc(F)cc2)oc2ccccc12	n	n	n	n	n	x	x	x
COCCN1C(=O)Cc2c1nc(N)c1c(N)nc(N3CCN(c4ccc(F)cc4)CC3)c(C#N)c21	n	n	n	19	37	n	n	n
O=C(N/N=C/c1ccc(F)cc1)c1cc(-c2ccco2)nc2ccccc12	n	n	n	19	45	n	n	81
